# Laboratory results: PubChem BioAssay (NCI)
# The panel holds about 83,000 compounds, 20% with a hit somewhere; the sample as a whole holds those more often.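 Interpretation: 100, growth as untreated; towards 0, rising growth inhibition; 0, no net growth; 0 to -100, cell death. Compounds scoring below 10 were considered active.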 Values without a mark were called inactive. Calls of active or inactive are those of the source.
# Tests used:
# Test in all cases: NCI-60 one-dose screen, 48 h (100 = growth as untreated, 0 = no growth, -100 = all killed)
# Settings in all cases: 10 µM
# SR leukemia = system: SR leukemia
# RPMI-8226 leukemia = system: RPMI-8226 leukemia
# OVCAR-8 ovarian = system: OVCAR-8 ovarian
# OVCAR-5 ovarian = system: OVCAR-5 ovarian
# OVCAR-4 ovarian = system: OVCAR-4 ovarian
# SK-OV-3 ovarian = system: SK-OV-3 ovarian
# IGROV1 ovarian = system: IGROV1 ovarian
# OVCAR-3 ovarian = system: OVCAR-3 ovarian
# HS 578T breast = system: HS 578T breast
# NCI/ADR-RES ovarian = system: NCI/ADR-RES ovarian
SMILES,growth (SR leukemia),growth (RPMI-8226 leukemia),growth (OVCAR-8 ovarian),growth (OVCAR-5 ovarian),growth (OVCAR-4 ovarian),growth (SK-OV-3 ovarian),growth (IGROV1 ovarian),growth (OVCAR-3 ovarian),growth (HS 578T breast),growth (NCI/ADR-RES ovarian)
COc1ccc(-c2[nH]ncc2-c2cc(OC)c(OC)c(OC)c2)cc1,0.125% (active),0.214% (active),9.19% (active),20.7%,26.8%,-0.205% (active),28.8%,-17.5% (active),16.1%,14.5%
O=C(Nc1cccc(Cl)c1)OCC(COC(=O)Nc1cccc(Cl)c1)(COC(=O)Nc1cccc(Cl)c1)[N+](=O)[O-],22.4%,19.5%,44%,89.1%,30.8%,64.8%,42.3%,20.6%,52.1%,35.4%
O=C/C=C/c1ccc([N+](=O)[O-])cc1Cl,0.062% (active),82.1%,91.2%,115%,114%,104%,82.5%,108%,108%,101%
CN(C)CCCN(Cc1ccccc1O)C(=S)Nc1ccc(Cl)cc1,95%,93.5%,98.2%,110%,111%,107%,106%,112%,89%,104%
COc1ccc(CCc2nc3cc(-c4c(C)noc4C)ccc3n2CCN2CCOCC2)cc1,39%,-5.7% (active),34.6%,49.8%,30.8%,88.1%,48.3%,3.29% (active),50.2%,57.1%
CCOC(=O)c1cc2c(n1Cc1ccccc1)-c1oncc1CC2,13.1%,67.1%,97%,97.4%,105%,92%,42.4%,-0.497% (active),76.8%,45.3%
COc1cc([C@@H]2c3cc4c(cc3[C@H](SC(=N)N)[C@H]3COC(=O)[C@H]23)OCO4)cc(OC)c1OC,14.1%,8.62% (active),23.5%,28.2%,54.7%,-4.1% (active),-0.422% (active),1.61% (active),34.2%,-0.709% (active)
CCOC(=O)c1sc(Nc2ncccn2)nc1-c1ccccn1,62.7%,92%,85.7%,93.1%,42%,76.4%,87.4%,82.3%,105%,68.6%
COc1ccc(Cn2cc3c(c2-c2cc(OC)c(OC)c(OC)c2)CCc2cnoc2-3)cc1[N+](=O)[O-],22%,27.9%,48.7%,58.6%,47%,-12.7% (active),9.29% (active),-23.6% (active),3.07% (active),5.02% (active)
CCCCn1c(=O)[nH]c(N)c(C(c2ccc(Cl)cc2)c2c(N)[nH]c(=O)n(CCCC)c2=O)c1=O,24.2%,25.5%,46.7%,87.8%,42.7%,56.5%,46%,27.2%,50.6%,103%
Cc1ccc(S(=O)(=O)Oc2ccccc2-c2ccccc2)cc1,8.73% (active),34.4%,41.6%,63.6%,60.7%,23%,35.6%,-28.1% (active),-21.5% (active),-7.58% (active)
O=[N+]([O-])c1ccc(-c2nc(Cl)c3c(n2)CCCC3)o1,44.7%,85.3%,85%,103%,89.6%,108%,89.3%,108%,86.8%,
O=C(Nc1cccc(F)c1)Nc1cccc(Cl)c1,49.9%,66.6%,78.6%,94.9%,87.2%,114%,111%,14.4%,97.3%,89.1%
CC(C)=C1CCC(C)C/C1=N\N=C(N)N (stereo not drawn),105%,96.7%,104%,110%,107%,106%,98.6%,113%,105%,101%
COc1ccc(/C=C(\c2cc(OC)c(OC)c(OC)c2)c2nnc(-c3cccs3)o2)cc1,78.3%,83.9%,47.6%,99.4%,26.6%,62.7%,71.7%,82.6%,43.6%,66.4%
COc1ccc(-c2nnc(COc3ccc(NC(=O)Nc4cccc(C(F)(F)F)c4)cc3F)o2)cc1,3.93% (active),33.6%,49.1%,82.5%,61.4%,103%,68.8%,56.9%,67.3%,54.8%
COc1ccc(-c2nsc3c2NC(=O)CC3c2ccc(Cl)cc2)cc1 (stereo not drawn),67.8%,72.2%,90.2%,100%,99.8%,86.9%,77.6%,93.2%,95.3%,81.1%
OC(CNC1CCCC1)Cn1c2ccccc2c2ccccc21 (stereo not drawn),-32.5% (active),1.44% (active),24.2%,103%,36.2%,59.7%,30.9%,36.4%,63.6%,15.1%
Cc1cc(C)c(/C=C2\C(=O)Nc3ccc(NC(=O)CCCCCCC(=O)NO)cc32)[nH]1,22.1%,40.6%,17.7%,15.9%,50.5%,31.3%,37.9%,19.4%,21.6%,92.1%
Cc1ccc(NS(=O)(=O)c2ccccc2)c(NS(=O)(=O)c2ccccc2)c1,117%,93.4%,105%,104%,97%,102%,107%,98%,91.1%,94.7%
NC1CCC(Nc2nc(NCc3cc(Cl)ccc3O)c3ncn(C4CCCC4)c3n2)CC1 (stereo not drawn),-15.9% (active),-25.1% (active),8.24% (active),17.3%,-6.96% (active),2.6% (active),1.62% (active),-20.2% (active),-1.92% (active),26.3%
Cc1cnc(C=O)c2cccc([N+](=O)[O-])c12,16.5%,68.1%,87.3%,95%,82.1%,99.6%,95.9%,101%,94.9%,
COc1cc(/C=C/C(=O)c2cc(-c3ccc(C(F)(F)F)cc3)ccc2O)cc(OC)c1OC,23.4%,-9.06% (active),64.1%,99.6%,64.6%,81.5%,75.3%,74.1%,59.4%,65.9%
Nc1cc2c(cc1Cl)-c1ccc(Cl)cc1C2=O,109%,88.8%,92.1%,100%,98.8%,98.6%,107%,104%,97.3%,99.5%
COc1ccc(C(=O)n2nc(CC(=O)NCc3ccccc3)nc2N)cc1,93.6%,117%,115%,113%,105%,107%,93.7%,118%,103%,112%
Cc1ccc(-n2nnc3c(sc4ccccc43)c2=O)cc1,75.1%,46.1%,50%,90.3%,-23.6% (active),9.88% (active),23.5%,37.1%,23%,53.7%
Cc1ccc(NC(=O)/C=N/O)cc1C,87%,96.6%,98.6%,96.9%,85.2%,81.3%,117%,87%,95.7%,112%
N#Cc1cnc2ccc(NCc3cnc[nH]3)cc2c1Nc1ccc(F)c(Cl)c1,66.1%,83.2%,46.6%,82.7%,42.9%,39.9%,22.4%,49.7%,90.9%,98.7%
